# Source: paper PMC11006913
# Residue numbers refer to the chain shown, from its start.
# Key:
# Experiment in all cases: PBM; 200 nM protein, PBS
# Details in all cases: dsDNA, one strand shown
# SIX6 [1] = target: T1, SIX6 (Homo sapiens, UniProt O95475 114-200, L167I)
# T1 sequence: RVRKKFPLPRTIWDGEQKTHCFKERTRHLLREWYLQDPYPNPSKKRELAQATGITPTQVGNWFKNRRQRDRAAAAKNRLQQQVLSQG
# SIX6 [2] = target: T2, SIX6 (Homo sapiens, UniProt O95475 114-200, H141N)
# T2 sequence: T1 sequence with H28N, I54L
# SIX6 [3] = target: T3, SIX6 (Homo sapiens, UniProt O95475 114-200, L143M)
# T3 sequence: T1 sequence with L30M, I54L
# SIX6 [4] = target: T4, SIX6 (Homo sapiens, UniProt O95475 114-200, T165A)
# T4 sequence: T1 sequence with T52A, I54L
# SIX6 [5] = target: T5, SIX6 (Homo sapiens, UniProt O95475 114-200, L167V)
# T5 sequence: T1 sequence with I54V
# SIX6 [6] = target: T6, SIX6 (Homo sapiens, UniProt O95475 114-200, T165I)
# T6 sequence: T1 sequence with T52I, I54L
# SIX6 [7] = target: T7, SIX6 (Homo sapiens, UniProt O95475 114-200, L167M)
# T7 sequence: T1 sequence with I54M
# SIX6 [8] = target: T8, SIX6 (Homo sapiens, UniProt O95475 114-200, T165G)
# T8 sequence: T1 sequence with T52G, I54L
# SIX6 [9] = target: T9, SIX6 (Homo sapiens, UniProt O95475 114-200)
# T9 sequence: T1 sequence with I54L
# SIX6 [10] = target: T10, SIX6 (Homo sapiens, UniProt O95475 114-200, T139Q)
# T10 sequence: T1 sequence with T26Q, I54L
# HOXA4 [11] = target: HOXA4 (Homo sapiens, UniProt Q00056 201-287, W262R)
# PRRX1 [12] = target: PRRX1 (Homo sapiens, UniProt P54821 80-166, F113S)
# HOXA4 [13] = target: HOXA4 (Homo sapiens, UniProt Q00056 201-287, R217L)
# NKX2-6 = target: T11, NKX2-6 (Homo sapiens, UniProt A6NCS4 118-204, R150C)
# T11 sequence: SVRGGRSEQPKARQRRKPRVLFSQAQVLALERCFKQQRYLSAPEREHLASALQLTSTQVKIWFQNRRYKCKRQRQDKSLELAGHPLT
# HOXD13 [14] = target: HOXD13 (Homo sapiens, UniProt P35453 263-343, T313R)
# HOXD13 [15] = target: HOXD13 (Homo sapiens, UniProt P35453 263-343)
# HOXA4 [16] = target: HOXA4 (Homo sapiens, UniProt Q00056 201-287)
# HOXD13 [17] = target: HOXD13 (Homo sapiens, UniProt P35453 263-343, T313A)
# HOXA4 [18] = target: HOXA4 (Homo sapiens, UniProt Q00056 201-287, W262F)
# PRRX1 [19] = target: PRRX1 (Homo sapiens, UniProt P54821 80-166)
# HOXC9 [20] = target: HOXC9 (Homo sapiens, UniProt P31274 178-260, K195R)
# ALX4 [21] = target: ALX4 (Homo sapiens, UniProt Q9H161 200-286)
# ALX4 [22] = target: ALX4 (Homo sapiens, UniProt Q9H161 200-286, Q225E)
# HOXC9 [23] = target: HOXC9 (Homo sapiens, UniProt P31274 178-260)
# HOXC9 [24] = target: HOXC9 (Homo sapiens, UniProt P31274 178-260, R193K)
# HOXC9 [25] = target: HOXC9 (Homo sapiens, UniProt P31274 178-260, R222W)
# HOXC10 [26] = target: HOXC10 (Homo sapiens, UniProt Q9NYD6 254-340)
# HOXC10 [27] = target: HOXC10 (Homo sapiens, UniProt Q9NYD6 254-340, K271E)
# Chain of HOXC10 (Homo sapiens, UniProt Q9NYD6 254-340, K271E) (Q9NYD6 254-340 K271E): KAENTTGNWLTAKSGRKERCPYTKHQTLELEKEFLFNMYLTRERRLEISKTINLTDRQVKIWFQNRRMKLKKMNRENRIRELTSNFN
# Chain of HOXA4 (Homo sapiens, UniProt Q00056 201-287) (Q00056 201-287): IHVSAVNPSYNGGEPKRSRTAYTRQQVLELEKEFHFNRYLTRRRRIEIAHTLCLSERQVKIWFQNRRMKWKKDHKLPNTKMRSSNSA
# Chain of HOXA4 (Homo sapiens, UniProt Q00056 201-287, W262F) (Q00056 201-287 W262F): as the sequence (Q00056 201-287) above, with W62F counted along it
# Chain of HOXA4 (Homo sapiens, UniProt Q00056 201-287, R217L) (Q00056 201-287 R217L): as the sequence (Q00056 201-287) above, with R17L counted along it
# Chain of HOXA4 (Homo sapiens, UniProt Q00056 201-287, W262R) (Q00056 201-287 W262R): as the sequence (Q00056 201-287) above, with W62R counted along it
# Chain of ALX4 (Homo sapiens, UniProt Q9H161 200-286) (Q9H161 200-286): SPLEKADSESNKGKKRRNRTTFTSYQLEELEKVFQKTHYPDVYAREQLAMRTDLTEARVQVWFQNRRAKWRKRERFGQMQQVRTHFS
# Chain of ALX4 (Homo sapiens, UniProt Q9H161 200-286, Q225E) (Q9H161 200-286 Q225E): as the sequence (Q9H161 200-286) above, with Q26E counted along it
# Chain of PRRX1 (Homo sapiens, UniProt P54821 80-166, F113S) (P54821 80-166 F113S): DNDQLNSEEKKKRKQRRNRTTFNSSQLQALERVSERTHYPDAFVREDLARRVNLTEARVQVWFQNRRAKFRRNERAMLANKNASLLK
# Chain of PRRX1 (Homo sapiens, UniProt P54821 80-166) (P54821 80-166): as the sequence (P54821 80-166 F113S) above, with S34F counted along it
# Chain of HOXC9 (Homo sapiens, UniProt P31274 178-260, K195R) (P31274 178-260 K195R): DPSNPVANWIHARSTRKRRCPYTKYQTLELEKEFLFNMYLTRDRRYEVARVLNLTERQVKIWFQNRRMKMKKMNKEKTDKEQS
# Chain of HOXD13 (Homo sapiens, UniProt P35453 263-343, T313R) (P35453 263-343 T313R): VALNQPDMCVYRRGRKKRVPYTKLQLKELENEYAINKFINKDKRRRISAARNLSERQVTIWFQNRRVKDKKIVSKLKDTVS
# Chain of HOXC9 (Homo sapiens, UniProt P31274 178-260, R222W) (P31274 178-260 R222W): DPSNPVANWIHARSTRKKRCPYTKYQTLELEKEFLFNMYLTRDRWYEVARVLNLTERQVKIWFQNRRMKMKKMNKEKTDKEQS
# Chain of HOXC9 (Homo sapiens, UniProt P31274 178-260) (P31274 178-260): as the sequence (P31274 178-260 R222W) above, with W45R counted along it
# Chain of HOXC9 (Homo sapiens, UniProt P31274 178-260, R193K) (P31274 178-260 R193K): as the sequence (P31274 178-260 R222W) above, with R16K, W45R counted along it
# Chain of HOXD13 (Homo sapiens, UniProt P35453 263-343, T313A) (P35453 263-343 T313A): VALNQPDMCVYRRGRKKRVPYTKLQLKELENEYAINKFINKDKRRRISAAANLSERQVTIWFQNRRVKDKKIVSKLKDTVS
# Chain of HOXC10 (Homo sapiens, UniProt Q9NYD6 254-340) (Q9NYD6 254-340): as the sequence (Q9NYD6 254-340 K271E) above, with E18K counted along it
# Chain of HOXD13 (Homo sapiens, UniProt P35453 263-343) (P35453 263-343): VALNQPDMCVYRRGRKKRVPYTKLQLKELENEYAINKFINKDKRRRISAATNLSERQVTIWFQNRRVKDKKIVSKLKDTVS
sequence,measurement,setting,value
CTGATATC,binding signal,SIX6 [1],"11.1 upbm affinity estimate (log intensity, higher = more binding, comparable within an allelic series)"
same,binding signal,SIX6 [2],"11 upbm affinity estimate (log intensity, higher = more binding, comparable within an allelic series)"
same,binding signal,SIX6 [3],"10.9 upbm affinity estimate (log intensity, higher = more binding, comparable within an allelic series)"
same,binding signal,SIX6 [4],"11 upbm affinity estimate (log intensity, higher = more binding, comparable within an allelic series)"
same,binding signal,SIX6 [5],"10.9 upbm affinity estimate (log intensity, higher = more binding, comparable within an allelic series)"
same,binding signal,SIX6 [6],"10.9 upbm affinity estimate (log intensity, higher = more binding, comparable within an allelic series)"
CTGACACC,binding signal,SIX6 [1],"10.3 upbm affinity estimate (log intensity, higher = more binding, comparable within an allelic series)"
same,binding signal,SIX6 [7],"9.83 upbm affinity estimate (log intensity, higher = more binding, comparable within an allelic series)"
same,binding signal,SIX6 [4],"11.1 upbm affinity estimate (log intensity, higher = more binding, comparable within an allelic series)"
TATAACCA,binding signal,SIX6 [1],"10.1 upbm affinity estimate (log intensity, higher = more binding, comparable within an allelic series)"
same,binding signal,SIX6 [2],"10.1 upbm affinity estimate (log intensity, higher = more binding, comparable within an allelic series)"
same,binding signal,SIX6 [7],"10.2 upbm affinity estimate (log intensity, higher = more binding, comparable within an allelic series)"
same,binding signal,SIX6 [8],"10.2 upbm affinity estimate (log intensity, higher = more binding, comparable within an allelic series)"
same,binding signal,SIX6 [9],"10.1 upbm affinity estimate (log intensity, higher = more binding, comparable within an allelic series)"
ATCCAATA,binding signal,SIX6 [1],"10.4 upbm affinity estimate (log intensity, higher = more binding, comparable within an allelic series)"
same,binding signal,SIX6 [2],"10.3 upbm affinity estimate (log intensity, higher = more binding, comparable within an allelic series)"
same,binding signal,SIX6 [7],"10.2 upbm affinity estimate (log intensity, higher = more binding, comparable within an allelic series)"
same,binding signal,SIX6 [3],"10.3 upbm affinity estimate (log intensity, higher = more binding, comparable within an allelic series)"
same,binding signal,SIX6 [8],"10.4 upbm affinity estimate (log intensity, higher = more binding, comparable within an allelic series)"
same,binding signal,SIX6 [10],"10.5 upbm affinity estimate (log intensity, higher = more binding, comparable within an allelic series)"
same,binding signal,SIX6 [4],"10.4 upbm affinity estimate (log intensity, higher = more binding, comparable within an allelic series)"
same,binding signal,SIX6 [5],"10.2 upbm affinity estimate (log intensity, higher = more binding, comparable within an allelic series)"
same,binding signal,SIX6 [9],"10.3 upbm affinity estimate (log intensity, higher = more binding, comparable within an allelic series)"
same,binding signal,SIX6 [6],"10.2 upbm affinity estimate (log intensity, higher = more binding, comparable within an allelic series)"
CCCCAGGC,binding signal,HOXA4 [11],"9.71 upbm affinity estimate (log intensity, higher = more binding, comparable within an allelic series)"
same,binding signal,PRRX1 [12],"9.11 upbm affinity estimate (log intensity, higher = more binding, comparable within an allelic series)"
same,binding signal,HOXA4 [13],"9.7 upbm affinity estimate (log intensity, higher = more binding, comparable within an allelic series)"
same,binding signal,NKX2-6,"9.25 upbm affinity estimate (log intensity, higher = more binding, comparable within an allelic series)"
same,binding signal,HOXD13 [14],"9.43 upbm affinity estimate (log intensity, higher = more binding, comparable within an allelic series)"
same,binding signal,HOXD13 [15],"9.37 upbm affinity estimate (log intensity, higher = more binding, comparable within an allelic series)"
same,binding signal,HOXA4 [16],"9.62 upbm affinity estimate (log intensity, higher = more binding, comparable within an allelic series)"
same,binding signal,HOXD13 [17],"9.53 upbm affinity estimate (log intensity, higher = more binding, comparable within an allelic series)"
same,binding signal,HOXA4 [18],"9.76 upbm affinity estimate (log intensity, higher = more binding, comparable within an allelic series)"
same,binding signal,PRRX1 [19],"9.25 upbm affinity estimate (log intensity, higher = more binding, comparable within an allelic series)"
GCCTCCCA,binding signal,HOXA4 [11],"9.78 upbm affinity estimate (log intensity, higher = more binding, comparable within an allelic series)"
same,binding signal,HOXC9 [20],"9.58 upbm affinity estimate (log intensity, higher = more binding, comparable within an allelic series)"
same,binding signal,ALX4 [21],"8.34 upbm affinity estimate (log intensity, higher = more binding, comparable within an allelic series)"
same,binding signal,ALX4 [22],"8.34 upbm affinity estimate (log intensity, higher = more binding, comparable within an allelic series)"
same,binding signal,HOXA4 [13],"9.83 upbm affinity estimate (log intensity, higher = more binding, comparable within an allelic series)"
same,binding signal,HOXC9 [23],"9.69 upbm affinity estimate (log intensity, higher = more binding, comparable within an allelic series)"
same,binding signal,HOXC9 [24],"9.59 upbm affinity estimate (log intensity, higher = more binding, comparable within an allelic series)"
same,binding signal,HOXA4 [16],"9.75 upbm affinity estimate (log intensity, higher = more binding, comparable within an allelic series)"
same,binding signal,HOXC9 [25],"9.65 upbm affinity estimate (log intensity, higher = more binding, comparable within an allelic series)"
same,binding signal,HOXA4 [18],"9.77 upbm affinity estimate (log intensity, higher = more binding, comparable within an allelic series)"
AGTGATCC,binding signal,SIX6 [1],"11.1 upbm affinity estimate (log intensity, higher = more binding, comparable within an allelic series)"
same,binding signal,SIX6 [10],"11.2 upbm affinity estimate (log intensity, higher = more binding, comparable within an allelic series)"
CCCGAAGG,binding signal,HOXA4 [11],"9.83 upbm affinity estimate (log intensity, higher = more binding, comparable within an allelic series)"
same,binding signal,HOXC10 [26],"9.96 upbm affinity estimate (log intensity, higher = more binding, comparable within an allelic series)"
same,binding signal,ALX4 [21],"7.8 upbm affinity estimate (log intensity, higher = more binding, comparable within an allelic series)"
same,binding signal,ALX4 [22],"8.2 upbm affinity estimate (log intensity, higher = more binding, comparable within an allelic series)"
same,binding signal,HOXA4 [13],"9.81 upbm affinity estimate (log intensity, higher = more binding, comparable within an allelic series)"
same,binding signal,HOXA4 [16],"9.76 upbm affinity estimate (log intensity, higher = more binding, comparable within an allelic series)"
same,binding signal,HOXC10 [27],"9.97 upbm affinity estimate (log intensity, higher = more binding, comparable within an allelic series)"
same,binding signal,HOXA4 [18],"9.93 upbm affinity estimate (log intensity, higher = more binding, comparable within an allelic series)"
